# Experimental data published in PubChem BioAssay (Tox21).
# Records with an inconclusive call do not appear. Calls of active or inactive are those of the source. Unless noted, calls follow the shape of the full dose curve.
# Experiment: qHTS assay to identify small molecule agonists of the NFkB signaling pathway (AID 1159509; active = well fitted curve in the direction sought with a large enough effect in the signal ratio in the repeat runs, not every such curve was filed as active; the % refers to the signal ratio)
# Details: NFkB-bla ME-180 cells, beta-lactamase FRET ratio, 5 h; series mostly up to 61 µM
# Procedure, shortened: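 Beta-lactamase reporter assay run in quantitative high-throughput format on an NF-kB-responsive ME-180 line, with 5 hr compound treatment and a FRET-based blue/green fluorescence readout.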
row,SMILES,outcome
1,C=C(C)C(=O)O[C@H]1C[C@@H]2CC[C@@]1(C)C2(C)C,inactive
2,O=S1(=O)CC=CC1,inactive
3,Oc1cccc2ccccc12,inactive
4,CC(=O)c1ccccc1,inactive
5,C=C(C)C(=O)OCCOCCOCCOC(=O)C(=C)C,inactive
6,O=C(O)CCCCCCCCCCC(=O)O,inactive
7,O=c1[nH]c(=O)n([C@H]2CCCO2)cc1F,inactive
8,CC(C)c1ccc(S(=O)(=O)O)cc1,inactive
9,O=[N+]([O-])c1ccc(/C=C/c2ccc([N+](=O)[O-])cc2S(=O)(=O)O)c(S(=O)(=O)O)c1,inactive
10,O=C=NCCCCCCN=C=O,inactive
11,COc1ccc2cc([C@H](C)C(=O)O)ccc2c1,inactive
12,C[Si](O[Si](C)(C)C)O[Si](C)(C)C,inactive
13,CC1CCC2CC1C2(C)C (stereo not given),inactive
14,O=C(CC(C(=O)OC1CCCCC1)S(=O)(=O)O)OC1CCCCC1 (stereo not given),inactive
15,C[C@H]1C[C@H]2[C@@H]3CCC4=CC(=O)C=C[C@]4(C)[C@@]3(F)[C@@H](O)C[C@]2(C)[C@@]1(O)C(=O)CO,inactive
16,c1ccc2c(c1)ccc1ccccc12,inactive
17,CCN(CC)CCCC(C)Nc1ccnc2cc(Cl)ccc12 (stereo not given),inactive
18,CCCCCC/C(C=O)=C\c1ccccc1,inactive
19,C=C(C)C(=O)Nc1ccc(Cl)c(Cl)c1,inactive

row,SMILES,outcome
1,CCCCC(CC)COC(=O)C(C#N)=C(c1ccccc1)c1ccccc1 (stereo not given),inactive
2,CCCCCCCCCCCCOCCO,inactive
3,OCCOCCOCCO,inactive
4,CN(C)CCCN,inactive
5,CCCCN(CCCC)CCCC,inactive
6,O=C(O)c1ccccc1C(c1ccc(O)cc1)c1ccc(O)cc1,inactive
7,CCCCCC1=CCCC1=O,inactive
8,O=C(O)c1ccc2c(c1)C(=O)OC2=O,inactive
9,N[C@@H](Cc1cc(I)c(Oc2cc(I)c(O)c(I)c2)c(I)c1)C(=O)O,inactive
10,O=C(O)c1cc(O)c(O)c(O)c1,inactive
11,c1c[nH]cn1,inactive
12,c1ccc2scnc2c1,inactive
13,CC(=O)Nc1ccccc1,inactive
14,C#CCN(C)Cc1ccccc1,inactive
15,CCCCCCCCCC,inactive
16,O=C(O)[C@H](O)[C@@H](O)[C@H](O)[C@H](O)CO,inactive
17,O=C(Oc1ccccc1)c1ccccc1,inactive
18,CC(c1cc2ccccc2s1)N(O)C(N)=O (stereo not given),inactive

# Experiment: qHTS assay to identify small molecule agonists of the NFkB signaling pathway - cell viability counter screen (AID 1159515); also: nearly all actives have a fitted effect of over 55% in size
# Details: NFkB-bla ME-180 viability, CellTiter-Glo luminescence, 5 h; series mostly up to 61 µM
# Procedure, shortened: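 Tox21 library compounds were tested for cytotoxicity against NFkB-bla ME-180 cells during a 5 hr exposure at 37 C. CellTiter-Glo luminescence served as the viability read-out.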
row,SMILES,outcome
1,C=C(C)C(=O)O[C@H]1C[C@@H]2CC[C@@]1(C)C2(C)C,inactive
2,O=S1(=O)CC=CC1,inactive
3,Oc1cccc2ccccc12,inactive
4,CC(=O)c1ccccc1,inactive
5,C=C(C)C(=O)OCCOCCOCCOC(=O)C(=C)C,inactive
6,O=C(O)CCCCCCCCCCC(=O)O,inactive
7,O=c1[nH]c(=O)n([C@H]2CCCO2)cc1F,inactive
8,CC(C)c1ccc(S(=O)(=O)O)cc1,inactive
9,O=[N+]([O-])c1ccc(/C=C/c2ccc([N+](=O)[O-])cc2S(=O)(=O)O)c(S(=O)(=O)O)c1,inactive
10,O=C=NCCCCCCN=C=O,inactive
11,OCc1cccnc1,inactive
12,COc1ccc2cc([C@H](C)C(=O)O)ccc2c1,inactive
13,C[Si](O[Si](C)(C)C)O[Si](C)(C)C,inactive
14,C/C=C1/CC2C=CC1C2 (stereo not given),inactive
15,CC1CCC2CC1C2(C)C (stereo not given),inactive
16,O=C(CC(C(=O)OC1CCCCC1)S(=O)(=O)O)OC1CCCCC1 (stereo not given),inactive
17,C[C@H]1C[C@H]2[C@@H]3CCC4=CC(=O)C=C[C@]4(C)[C@@]3(F)[C@@H](O)C[C@]2(C)[C@@]1(O)C(=O)CO,inactive
18,c1ccc2c(c1)ccc1ccccc12,inactive
19,CCN(CC)CCCC(C)Nc1ccnc2cc(Cl)ccc12 (stereo not given),inactive
20,CCCCCC/C(C=O)=C\c1ccccc1,inactive

row,SMILES,outcome
1,C=C(C)C(=O)Nc1ccc(Cl)c(Cl)c1,inactive
2,CCCCC(CC)COC(=O)C(C#N)=C(c1ccccc1)c1ccccc1 (stereo not given),inactive
3,CCCCCCCCCCCCOCCO,inactive
4,OCCOCCOCCO,inactive
5,CN(C)CCCN,inactive
6,CCCCN(CCCC)CCCC,inactive
7,O=C(O)c1ccccc1C(c1ccc(O)cc1)c1ccc(O)cc1,inactive
8,CCCCCC1=CCCC1=O,inactive
9,O=C(O)c1ccc2c(c1)C(=O)OC2=O,inactive
10,N[C@@H](Cc1cc(I)c(Oc2cc(I)c(O)c(I)c2)c(I)c1)C(=O)O,inactive
11,O=C(O)c1cc(O)c(O)c(O)c1,inactive
12,c1c[nH]cn1,inactive
13,c1ccc2scnc2c1,inactive
14,CC(=O)Nc1ccccc1,inactive
15,C#CCN(C)Cc1ccccc1,inactive
16,CCCCCCCCCC,inactive
17,O=C(O)[C@H](O)[C@@H](O)[C@H](O)[C@H](O)CO,inactive
18,O=C(Oc1ccccc1)c1ccccc1,inactive
19,CC(c1cc2ccccc2s1)N(O)C(N)=O (stereo not given),inactive

# Experiment: qHTS assay to identify small molecule agonists of the endoplasmic reticulum stress response signaling pathway (AID 1159516; active = well fitted activation curve with a large enough effect in the signal ratio in the repeat runs, not every such curve was filed as active; the % refers to the signal ratio)
# Details: ESRE-bla HeLa, ER stress beta-lactamase reporter, 5 h; series mostly up to 61 µM
# Procedure, shortened: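 Fluorescence at 460 and 530 nm (405 nm excitation) reports beta-lactamase from an ER stress response element in HeLa cells treated 5 hr at 37 C.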
row,SMILES,outcome
1,C=C(C)C(=O)O[C@H]1C[C@@H]2CC[C@@]1(C)C2(C)C,inactive
2,O=S1(=O)CC=CC1,inactive
3,Oc1cccc2ccccc12,inactive
4,CC(=O)c1ccccc1,inactive
5,C=C(C)C(=O)OCCOCCOCCOC(=O)C(=C)C,inactive
6,O=C(O)CCCCCCCCCCC(=O)O,inactive
7,O=c1[nH]c(=O)n([C@H]2CCCO2)cc1F,inactive
8,CC(C)c1ccc(S(=O)(=O)O)cc1,inactive
9,O=[N+]([O-])c1ccc(/C=C/c2ccc([N+](=O)[O-])cc2S(=O)(=O)O)c(S(=O)(=O)O)c1,inactive
10,O=C=NCCCCCCN=C=O,inactive
11,OCc1cccnc1,inactive
12,COc1ccc2cc([C@H](C)C(=O)O)ccc2c1,inactive
13,C[Si](O[Si](C)(C)C)O[Si](C)(C)C,inactive
14,C/C=C1/CC2C=CC1C2 (stereo not given),inactive
15,CC1CCC2CC1C2(C)C (stereo not given),inactive
16,O=C(CC(C(=O)OC1CCCCC1)S(=O)(=O)O)OC1CCCCC1 (stereo not given),inactive
17,C[C@H]1C[C@H]2[C@@H]3CCC4=CC(=O)C=C[C@]4(C)[C@@]3(F)[C@@H](O)C[C@]2(C)[C@@]1(O)C(=O)CO,inactive
18,c1ccc2c(c1)ccc1ccccc12,inactive
19,CCN(CC)CCCC(C)Nc1ccnc2cc(Cl)ccc12 (stereo not given),inactive
20,CCCCCC/C(C=O)=C\c1ccccc1,inactive

row,SMILES,outcome
1,C=C(C)C(=O)Nc1ccc(Cl)c(Cl)c1,inactive
2,CCCCC(CC)COC(=O)C(C#N)=C(c1ccccc1)c1ccccc1 (stereo not given),inactive
3,CCCCCCCCCCCCOCCO,inactive
4,OCCOCCOCCO,inactive
5,CN(C)CCCN,inactive
6,CCCCN(CCCC)CCCC,inactive
7,O=C(O)c1ccccc1C(c1ccc(O)cc1)c1ccc(O)cc1,inactive
8,CCCCCC1=CCCC1=O,inactive
9,O=C(O)c1ccc2c(c1)C(=O)OC2=O,inactive
10,N[C@@H](Cc1cc(I)c(Oc2cc(I)c(O)c(I)c2)c(I)c1)C(=O)O,inactive
11,O=C(O)c1cc(O)c(O)c(O)c1,inactive
12,c1c[nH]cn1,inactive
13,c1ccc2scnc2c1,inactive
14,CC(=O)Nc1ccccc1,inactive
15,C#CCN(C)Cc1ccccc1,inactive
16,CCCCCCCCCC,inactive
17,O=C(O)[C@H](O)[C@@H](O)[C@H](O)[C@H](O)CO,inactive
18,O=C(Oc1ccccc1)c1ccccc1,inactive
19,CC(c1cc2ccccc2s1)N(O)C(N)=O (stereo not given),inactive
